EPAC1 agonist: agonists of human EPAC1; AID 720707; EPAC1 agonist qHTS, biochemical assay; response scale: 100% = response to 6.5 mM cAMP; Potency, µM (highest dose often 154 µM), usual class: activators; 360,000 compounds, 0.073% hits; O95398; note: nearly all actives have a fitted effect of over 60% in size
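Nucleotide exchange assay: 100 nM EPAC1 with 250 nM Rap1B loaded with BODIPY-GDP and 50 uM GDP, room temperature. Fluorescence (480/540 nm) read every 5 min for 30 min; signal change normalized to 6.5 mM cAMP as full agonist.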
EPAC2 antag: EPAC2 (human) antagonism; EPAC2 GEF exchange of Rap1B-BODIPY-GDP, fluorescence; AID 720708; 360,000 compounds, 0.18% hits; Q8WZA2; Potency, µM (titrated, usually from 114 µM), actives largely listed as inhibitors; note: nearly all actives have a fitted effect of over 45% in size
Target sequence (Q8WZA2 whole entry, looked up): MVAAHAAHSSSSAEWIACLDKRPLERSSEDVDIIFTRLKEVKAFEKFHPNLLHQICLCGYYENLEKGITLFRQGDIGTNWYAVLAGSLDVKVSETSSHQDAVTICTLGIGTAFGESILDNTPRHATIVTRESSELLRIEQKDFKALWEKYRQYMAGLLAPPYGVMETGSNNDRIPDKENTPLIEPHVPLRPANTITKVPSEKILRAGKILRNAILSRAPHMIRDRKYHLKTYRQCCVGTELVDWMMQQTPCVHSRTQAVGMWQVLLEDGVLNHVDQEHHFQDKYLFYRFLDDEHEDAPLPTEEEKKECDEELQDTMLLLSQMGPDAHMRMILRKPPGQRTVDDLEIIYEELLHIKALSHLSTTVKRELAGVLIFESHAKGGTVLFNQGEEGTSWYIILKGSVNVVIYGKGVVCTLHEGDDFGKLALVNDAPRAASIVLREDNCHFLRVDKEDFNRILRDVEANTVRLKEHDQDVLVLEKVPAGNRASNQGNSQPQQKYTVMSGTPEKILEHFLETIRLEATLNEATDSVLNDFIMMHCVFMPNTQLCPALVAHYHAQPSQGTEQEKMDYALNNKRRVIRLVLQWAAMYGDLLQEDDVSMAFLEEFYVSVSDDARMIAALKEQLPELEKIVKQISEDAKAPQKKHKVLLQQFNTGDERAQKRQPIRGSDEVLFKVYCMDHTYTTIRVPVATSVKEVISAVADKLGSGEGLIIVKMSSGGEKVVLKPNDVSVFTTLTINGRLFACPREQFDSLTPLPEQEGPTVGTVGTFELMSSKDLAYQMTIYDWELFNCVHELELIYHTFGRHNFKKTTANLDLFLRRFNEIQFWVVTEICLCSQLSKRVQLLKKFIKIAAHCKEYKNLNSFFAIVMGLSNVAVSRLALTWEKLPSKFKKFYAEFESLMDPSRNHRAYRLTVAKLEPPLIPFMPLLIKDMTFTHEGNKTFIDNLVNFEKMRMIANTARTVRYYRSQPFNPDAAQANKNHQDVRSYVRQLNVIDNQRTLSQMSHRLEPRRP
IL2 activator: IL-2 activation; IL-2 activation reporter assay, cell-based qHTS; stimulated with anti-CD3/CD4/CD28 beads; in transgenic mouse T cells; activation, % (series mostly up to about 46 µM); 360,000 compounds, 0.065% hits; AID 652025; in the data active = activation above about 50%; inconclusive = mostly about 30% to 49%
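Readout is EGFP and DsRed signal by fluorescent plate cytometry after 18 h at 37 degrees C. Transgenic mouse T cells (750/well) received compound for 60 min before bead stimulation (anti-CD3, anti-CD4, anti-CD28); memory T cells served as non-tolerant control.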
EPAC2 ag: activates human EPAC2 exchange factor. EPAC2 activation, biochemical qHTS; response scale: 100% = 6.5 mM cAMP response. Potency, µM (titrated, usually from 154 µM), actives largely listed as activators. 360,000 compounds, 0.079% hits. AID 720711; note: nearly all actives have a fitted effect of over 50% in size
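Compounds were added across a concentration range to EPAC2 (100 nM), RAP1B-BODIPY-GDP (250 nM) and GDP (50 uM). After 5 min at room temperature, fluorescence was recorded at 5-min intervals for 30 min.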
EPAC1 antag: blocks human EPAC1 exchange factor; O95398; EPAC1 GEF assay, Rap1b-BODIPY-GDP exchange fluorescence; Potency, µM (top dose mostly 115 µM), hits mostly inhibitors; 360,000 compounds, 0.14% hits; note: nearly all actives have a fitted effect of over 50% in size
PKM2 act: PKM2 (human) enzyme activation. P14618. purified PKM2, Kinase-Glo ATP luminescence, activation; response scale: 0% is enzyme alone, no compound. Potency, µM (top dose mostly 57.5 µM), hits mostly activators. 260,000 compounds, 0.34% hits; note: nearly all actives have a fitted effect of over 55% in size
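ATP formation by purified human PK-M2, quantified via coupled luciferase luminescence after 1 h at room temperature with 0.1 mM ADP and 0.5 mM PEP final.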
A number is an active result; - = inactive; ? = inconclusive; . = not tested or not shown; [ ] = another dose, or the depositor's remark. In the library only some 0.64% were active in any assay of this set; here they are far more common. Unless noted, calls come from the whole dose curve; as a rule, active = well fitted curve in the direction sought with a large enough effect; inconclusive = small, poorly fitted or top-dose-only effect, or another doubt; inactive = no such curve, though single readings can be large; an effect the other way counts as inactive or inconclusive.

SMILES | EPAC1 agonist | EPAC2 antag | IL2 activator | EPAC2 ag | EPAC1 antag | PKM2 act
Cn1cnnc1Sc1cc(N2CCN(S(=O)(=O)c3ccc(Cl)c(Cl)c3)CC2)ccc1[N+](=O)[O-] | - | - | - | - | - | 2.8µM
CCc1ccc(-n2cccc2/C=C2/C(=N)N3C(=NC2=O)SN=C3S(C)(=O)=O)cc1 | - | - | - | - | 79.4µM | -
COc1cccc(CNc2cccc3cccnc23)c1O | - | ? | - | - | - | -
Cc1cc(C)n(-c2cc(N3CCN(S(=O)(=O)c4ccc5ccccc5c4)CC3)ccc2[N+](=O)[O-])n1 | - | - | - | - | - | -
Cc1cccc(C(=O)N[C@H](C(=O)Nc2ccc3c(c2)OCO3)C(C)C)c1 | - | - | - | - | - | .
CCCOC1CCCN(C(=O)c2ccc(OC)c(OC3CCN(C(C)C)CC3)c2)C1 (configuration not stated) | - | - | - | - | - | -
Cn1ccs/c1=N\S(=O)(=O)c1ccc(Br)cc1 | - | - | - | - | - | 15.8µM
O=S(=O)(Nc1ccc(S(=O)(=O)Nc2nccs2)cc1)c1ccc(Br)cc1 | - | - | - | - | ? | -
CCCN1C(=O)/C(=C/c2ccc(C)o2)SC1=Nc1ccc(OCC)cc1 | - | - | - | - | - | 12.6µM
CCC(C)(C)c1ccc(OCCCC[n+]2cccc(C)c2)c(C(C)(C)CC)c1 | - | - | - | - | - | -
COc1cc(/C=N/NC(=O)C(Cc2c[nH]c3ccccc23)NC(=O)OCc2ccccc2)cc([N+](=O)[O-])c1O (configuration not stated) | - | - | - | - | 79µM | -
O=C(Cn1ncc2c3ccccc3n(Cc3ccccc3F)c2c1=O)NC1CC1 | - | - | - | - | - | .
O=C1c2ccccc2S(=O)(=O)c2cc(N3CCC4(CC3)OCCO4)ccc21 | - | - | - | 112µM | - | .
O=C(CSc1nc2ccccc2[nH]1)N/N=C/c1ccco1 | - | - | - | - | - | -
N=C(N)c1ccc(N=Nc2c(O)ccc3c2[nH]c2ccccc23)cc1 | ? | 50.1µM | - | ? | 39.8µM | .
CC(=O)c1cc(NC(=O)c2cccc(C(F)(F)F)c2)c(=O)oc1/C=C/N(C)C | - | - | 57.8 | - | - | -
COc1ccc(C(c2c(C)[nH]n(C(N)=S)c2=O)C(C#N)C#N)cc1 (configuration not stated) | - | - | - | - | - | -
CC(C)(C)c1cc(=O)n(-c2ccccc2)[nH]1 | - | - | - | - | 50µM | -
O=C(NCc1ccc(Cl)cc1)C(=O)NCC(c1cccnc1)N1CCN(c2ccc(F)cc2)CC1 (configuration not stated) | - | - | - | - | ? | -
COC(=O)[C@@]1(Sc2ccc(OC)cc2)CC(=O)N[C@@H]1c1ccccc1 | - | - | - | - | - | .
CCOC(=O)c1[nH]c(C)c(C(=O)NC(C)(C)C)c1C | - | - | - | 6.3µM | - | -
CC(C)c1ccc(S(=O)(=O)/N=C2/C=C(Sc3ncn[nH]3)C(=O)c3ccccc32)cc1 | - | 89.1µM | - | - | 56.2µM | -
COC(=O)c1ccccc1NC1=C/C(=N\S(=O)(=O)c2ccc(C(=O)O)cc2)c2ccccc2C1=O | - | ? | - | - | 39.8µM | .
NC(=O)CC(NC(=O)Cc1ccc(Cl)cc1)c1ccc(NCC2CC2)c([N+](=O)[O-])c1 (configuration not stated) | - | - | - | - | - | -
Cc1ccc(-n2c(N)c(C(=O)NCc3ccco3)sc2=S)cc1 | - | - | - | - | - | -
Cc1cc(C)c2sc(N(CCCN(C)C)C(=O)c3ccc(S(=O)(=O)N(C)C4CCCCC4)cc3)nc2c1 | 44.7µM | - | - | - | - | .
CCSC1=NSC2=NC(=O)/C(=C\c3coc4ccccc4c3=O)C(=N)N12 | 45µM | - | - | 100µM | - | -
Cc1cccc(-n2c(C)cc(/C=C3\C(=N)N4N=C(CC(C)C)SC4=NC3=O)c2C)c1 | - | - | - | - | - | -

Assay outcomes: PubChem, National Center for Advancing Translational Sciences (NCATS)
